Cycloheximide cs = affects cycloheximide protein synthesis inhibition readout, counter-screen | cell reporter, cycloheximide protein synthesis inhibition counterscreen | 12% of 300,000 active | max response, %; in the data active = max response mostly above about 13%, no sharp cut-off; inactive = mostly below about 14%; note: read at 38.3 µM for the half of the compounds with a filed dose
AMA1 RON2 block = AMA1-RON2 (P. falciparum) interaction inhibition; AlphaScreen AMA1-biotinylated RON2 peptide binding; Potency, µM (series often up to 58.2 µM), most hits filed as inhibitors; 0.2% of 360,000 active; note: nearly all actives have a fitted effect of over 45% in size
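AMA1 (3D7) with his tag at 25 nM final met compounds first, then biotinylated RON2 peptide at 25 nM; detection used donor plus acceptor beads, 10 µg/mL apiece, read by AlphaScreen after 30 min at room temperature.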
SARS PLpro yeast = blocks SARS-CoV papain-like protease in a yeast assay; S. cerevisiae expressing SARS-CoV PLpro, growth rescue; Potency, µM (doses to about 32.9 µM), usual class: activators; 0.19% of 330,000 active; calls by dose curve; note: nearly all actives have a fitted effect of over 55% in size
Pf growth 48h = P. falciparum growth inhibition at 48 hours (one generation) | AID 504832 | Potency, µM (highest dose often 28.7 µM), actives largely listed as inhibitors | P. falciparum luciferase growth in erythrocytes, 48 h | 5.9% of 310,000 active
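First compound was added to culture medium, then infected red cells at 0.1% parasitemia and 2% hematocrit (final). After incubation at 37 C under 5% CO2, luciferase detection reagent was dispensed and light output recorded.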
Shiga inhibitor = inhibitors of Shiga toxin in Vero cells; Vero cells, Shiga toxin protein synthesis inhibition reporter; inhibition, % at 38.7 µM; 9.2% of 290,000 active; AID 2315; in the data active = inhibition mostly above about 28%, no sharp cut-off; inactive = mostly below about 43%
Pf growth 96h = inhibits malaria parasite growth, 96 h. P. falciparum luciferase reporter growth, 96 h. Potency, µM (doses to about 28.7 µM), usual class: inhibitors. 6.9% of 320,000 active. AID 504834
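P. falciparum expressing integrated firefly luciferase, in erythrocytes at 2% hematocrit, 0.05% parasitemia, incubated with compounds 96 h at 37 C, 5% CO2. Growth inhibition read as loss of luminescence; two-generation exposure targets delayed-death apicoplast inhibitors.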
Hits are given with their value; [ ] = remark or other dose. Compounds with a hit are over-represented: about 19% of the library has one in this group of screens. Unless noted, calls come from the whole dose curve; as a rule, active = well fitted curve in the direction sought with a large enough effect; inconclusive = small, poorly fitted or top-dose-only effect, or another doubt; inactive = no such curve, though single readings can be large; an effect the other way counts as inactive or inconclusive.

How did CCOC(=O)C1=C(C)NC2=C(C(=O)CC(C)(C)C2)C1c1ccc(N(C)C)cc1 (stereo not drawn) do in these assays?
Cycloheximide cs: inactive; AMA1 RON2 block: inactive; SARS PLpro yeast: inactive; Pf growth 48h: 11.7µM; Shiga inhibitor: inactive; Pf growth 96h: inconclusive

Results for COc1ccc(C(=O)NN/C(C)=C/C(=O)c2ccccc2)cc1 ?
Cycloheximide cs: 11; AMA1 RON2 block: inactive; SARS PLpro yeast: inactive; Pf growth 48h: inconclusive; Shiga inhibitor: inactive; Pf growth 96h: inconclusive

What do the screens show for `Cc1ccc(S(=O)(=O)N(C)C)cc1-n1c(SCC(=O)Nc2ccc(F)cc2Cl)nc2ccccc2c1=O`?
Cycloheximide cs: inactive; AMA1 RON2 block: inactive[11.6 µM]; SARS PLpro yeast: inactive; Pf growth 48h: 13µM; Shiga inhibitor: inactive; Pf growth 96h: inconclusive

Results for CN(C)c1ccc(/C=C/c2cccc[n+]2[O-])cc1 ?
Cycloheximide cs: 32.9; AMA1 RON2 block: inactive; SARS PLpro yeast: inactive; Pf growth 48h: inactive; Shiga inhibitor: 58.9; Pf growth 96h: inactive

How did O=C(NC1CCCCCC1)c1ccc2c(=O)n3c(nc2c1)CCCCC3 do in these assays?
Cycloheximide cs: 31.3; AMA1 RON2 block: inactive; SARS PLpro yeast: inactive; Shiga inhibitor: inactive; Pf growth 96h: inactive

What do the screens show for `CC(=O)c1ccc(S(=O)(=O)N(C)CCCC(=O)NCc2ccc3c(c2)OCO3)cc1`?
AMA1 RON2 block: inactive; SARS PLpro yeast: inactive; Pf growth 48h: inconclusive; Pf growth 96h: inconclusive

Results for NS(=O)(=O)c1ccc(CNC(=S)NCc2ccc(F)cc2)cc1 ?
Cycloheximide cs: inactive; AMA1 RON2 block: inactive; SARS PLpro yeast: inactive; Pf growth 48h: inactive; Shiga inhibitor: inactive; Pf growth 96h: 10.4µM

Results for O=C(/C=C/c1ccc(OCCCF)cc1)Nc1ccnc(-c2cccnc2)n1 ?
Cycloheximide cs: inactive; AMA1 RON2 block: inactive; SARS PLpro yeast: inactive; Pf growth 48h: 10.4µM; Shiga inhibitor: inactive; Pf growth 96h: inconclusive

What do the screens show for `Cc1cc(NC(=O)CSc2ncc(C(=O)O)n2-c2ccc(F)cc2)no1`?
AMA1 RON2 block: inactive; SARS PLpro yeast: inactive

Results for CCOC(=O)N1CCN(C(=O)c2cccc(N3C(=O)NC4CC3(C)Oc3ccccc34)c2)CC1 (stereo not drawn) ?
Cycloheximide cs: inactive; AMA1 RON2 block: inactive; SARS PLpro yeast: inactive; Pf growth 48h: inactive; Shiga inhibitor: inactive; Pf growth 96h: 1.9µM

Results for CCc1ccc(C(=O)COC(=O)[C@@H](NC(N)=O)[C@@H](C)CC)cc1 ?
Cycloheximide cs: 21.9; AMA1 RON2 block: inactive; SARS PLpro yeast: inactive; Pf growth 48h: inactive[5.75 µM]; Shiga inhibitor: 77.1; Pf growth 96h: inactive

What do the screens show for `O=[N+]([O-])c1cccc(CN2C(COCc3ccccc3)CCC=CS2(=O)=O)c1` (stereo not drawn)?
Cycloheximide cs: 37.8; Shiga inhibitor: 81.9

What do the screens show for `CCCc1nnc(SCc2ccc(OC)cc2)n1N`?
Cycloheximide cs: inactive; AMA1 RON2 block: inactive; SARS PLpro yeast: inactive; Pf growth 48h: inactive; Shiga inhibitor: inactive; Pf growth 96h: inconclusive

What do the screens show for `Cc1cnc(C(=O)OCC(=O)Nc2cc(-c3ccccc3)nn2-c2ccccc2)cn1`?
AMA1 RON2 block: inactive; SARS PLpro yeast: inactive; Pf growth 48h: inactive; Pf growth 96h: inconclusive

How did COC(=O)c1ccccc1S(=O)(=O)N1CCC(C(=O)OCC(=O)c2ccccc2OC)CC1 do in these assays?
AMA1 RON2 block: inactive; SARS PLpro yeast: inactive; Pf growth 48h: 10.4µM; Pf growth 96h: inconclusive

What do the screens show for `Cc1nccc(-c2sc(-c3cccs3)nc2C)n1`?
Cycloheximide cs: 35.9; AMA1 RON2 block: inactive; SARS PLpro yeast: inactive; Pf growth 48h: inactive; Shiga inhibitor: 57.9; Pf growth 96h: inactive

Results for C[n+]1ccccc1/C=C/c1ccc([N+](=O)[O-])cc1 ?
Cycloheximide cs: inactive; AMA1 RON2 block: inactive; SARS PLpro yeast: inactive; Pf growth 48h: 1.3µM; Shiga inhibitor: inactive; Pf growth 96h: inactive

What do the screens show for `COc1cccc(NC(=O)C(=O)NCCCn2ccnc2)c1`?
Cycloheximide cs: 33.6; AMA1 RON2 block: inactive; SARS PLpro yeast: inactive; Pf growth 48h: inactive; Shiga inhibitor: inactive; Pf growth 96h: inconclusive

How did N#Cc1c(-c2ccc(F)cc2)ccnc1N1CCOCC1 do in these assays?
Cycloheximide cs: 19; AMA1 RON2 block: inactive; SARS PLpro yeast: inactive; Pf growth 48h: inconclusive; Shiga inhibitor: inactive; Pf growth 96h: inconclusive

Results for O=C1NC[C@H](CCCCN2C[C@H](Cc3ccc(O)cc3)N(CC3CCCCC3)C(=O)C2=O)N(CCC2CCCCC2)C1=O ?
AMA1 RON2 block: inactive

What do the screens show for `CC(C(=O)N1c2ccccc2CCc2ccccc21)n1nnc(-c2ccc(N(C)C)cc2)n1` (stereo not drawn)?
Cycloheximide cs: inactive; AMA1 RON2 block: inactive; SARS PLpro yeast: inactive; Pf growth 48h: 7.38µM; Shiga inhibitor: inactive; Pf growth 96h: inactive

Results for COc1cc(OC)cc(C(=O)N[C@H](C(=O)OCC(=O)N2CCc3ccccc32)C(C)C)c1 ?
Cycloheximide cs: inactive; AMA1 RON2 block: inactive; SARS PLpro yeast: inactive; Pf growth 48h: inconclusive; Shiga inhibitor: inactive; Pf growth 96h: inactive

How did CCC(CO)Oc1cc(NCc2ccc(C)cc2)c2ncn(C(C)C)c2c1 (stereo not drawn) do in these assays?
AMA1 RON2 block: inactive; SARS PLpro yeast: inactive

How did O=C(CCSc1ccccc1)Nc1ccc(OCc2ccccc2)cc1 do in these assays?
Cycloheximide cs: inactive; AMA1 RON2 block: inactive; SARS PLpro yeast: inactive; Pf growth 48h: inactive; Shiga inhibitor: inactive; Pf growth 96h: inactive

Results for C/C(=N/NC(=O)c1ccco1)c1cccc(NC(=O)c2ccc(C)s2)c1 ?
Cycloheximide cs: 56; AMA1 RON2 block: inactive; SARS PLpro yeast: inactive; Pf growth 48h: inactive; Shiga inhibitor: 68; Pf growth 96h: inactive

How did Cc1cccc(-c2nsc(SCC(=O)Nc3nccs3)n2)c1 do in these assays?
Cycloheximide cs: inactive; AMA1 RON2 block: inactive; SARS PLpro yeast: inactive; Pf growth 48h: inconclusive; Shiga inhibitor: inactive; Pf growth 96h: inactive

Results for CCO[C@@H]1OC(C(=O)NC2CC2)=C[C@H](c2ccc(Br)cc2)[C@H]1CCCO ?
Cycloheximide cs: inactive; AMA1 RON2 block: inactive; SARS PLpro yeast: inactive; Pf growth 48h: inconclusive; Shiga inhibitor: inactive; Pf growth 96h: inactive

What do the screens show for `Cc1cccc(C)c1NC(=O)CN(c1ccccn1)S(=O)(=O)c1ccc(F)cc1`?
Cycloheximide cs: inactive; AMA1 RON2 block: inconclusive; SARS PLpro yeast: inactive; Pf growth 48h: inactive; Shiga inhibitor: inactive; Pf growth 96h: inactive

What do the screens show for `COCCN(C(=O)c1csnn1)C(C(=O)NC1CCCCC1)c1ccc(Cl)cc1` (stereo not drawn)?
Cycloheximide cs: inactive; AMA1 RON2 block: inactive; SARS PLpro yeast: inactive; Pf growth 48h: inactive; Shiga inhibitor: inactive; Pf growth 96h: inactive
